In PubChem BioAssay one finds composite z-score and z-score data, which are given here for four compounds.

Each structure is given as a SMILES string. Active and inactive are the calls of the source. Unless noted, no rule for the calls is given here.

Assay [1] concerns Wnt5a (protein binding on small-molecule microarray). Kind of assay: small molecules binding Wnt5a protein – biophysical, small-molecule microarray, 635/667 nm fluorescence, primary screen (AID 1142).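 Also: fluorescence read at 667 nm with signal to noise per printed feature.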 The settings on record: 635 nm fluorescence, higher = more signal.
Assay [2] is described as follows: ATP-based viability of Huh7 replicon cells – cell-based, CellTiter-Glo luminescence, basal, 48 h, cytotoxicity control for HCV replication inhibitor project, primary screen (AID 1143).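 Also: Huh7 hepatoma cells carrying a hepatitis C replication reporter with no stimulus; test concentration not given here.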 The settings on record: higher = more signal, called active from +8 up or from −8 down.
A short description of assay [3]: Pseudomonas biofilm growth suppression – PAO1 strain, BacTiter-Glo luminescence, LB-PBS, primary screen (AID 1144). The conditions noted are these: P. aeruginosa PAO1 biofilm, 12 h, higher = more signal.
Assay [4] in a line: basal CRE-LacZ reporter activity in PC12 – cell-based, unstimulated, primary screen (AID 1145). The settings on record: no forskolin, luminescence, 4.5 h, higher = more signal, called active from +8 up or from −8 down.
A short description of assay [5]: forskolin-driven CRE-LacZ activity in PC12 – cell-based, CRE-LacZ reporter, forskolin-stimulated, primary screen (AID 1146).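 Also: PC12 cells with 6xCRE LacZ reporter stimulated by forskolin 10 µM; beta-galactosidase reporter signal reflecting CREB driven transcription.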 The settings on record: luminescence, 4.5 h, higher = more signal, called active from +8 up or from −8 down.
Assay [6] deals with Streptavidin (Streptomyces avidinii) (UniProt P22629). Kind of assay: compounds binding control protein streptavidin – biophysical, small-molecule microarray, 635/667 nm fluorescence, artefact control for SMM compound annotation, primary screen (AID 1147).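 Also: signal reflects streptavidin binding to arrayed compounds as a control protein.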 The settings on record: higher = more signal.
Chain of Streptavidin (Streptomyces avidinii) (P22629 whole entry, looked up): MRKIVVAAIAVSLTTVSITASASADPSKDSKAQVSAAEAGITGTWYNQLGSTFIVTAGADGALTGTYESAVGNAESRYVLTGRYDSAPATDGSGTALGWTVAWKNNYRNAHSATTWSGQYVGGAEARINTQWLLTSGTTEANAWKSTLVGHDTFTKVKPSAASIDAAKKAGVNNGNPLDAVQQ
Assay [7] is described as follows: probe aInhba binding on compound microarray – biochemical, small-molecule microarray, 635/667 nm fluorescence, primary screen (AID 1148).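 Also: score merges 667nm spot fluorescence with signal-to-noise for antibody binding to printed compounds.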 The settings on record: higher = more signal.
In assay [8] the target is Torsin-1A (Homo sapiens) (UniProt O14656). Kind of assay: TOR1A wild-type binding on microarray – cell lysate, small-molecule microarray, lysate, 635/667 nm, primary screen (AID 1149). The settings on record: COS7 hTOR1A-WT lysate, 635 nm fluorescence, higher = more signal.
Chain of Torsin-1A (Homo sapiens) (O14656 whole entry, looked up): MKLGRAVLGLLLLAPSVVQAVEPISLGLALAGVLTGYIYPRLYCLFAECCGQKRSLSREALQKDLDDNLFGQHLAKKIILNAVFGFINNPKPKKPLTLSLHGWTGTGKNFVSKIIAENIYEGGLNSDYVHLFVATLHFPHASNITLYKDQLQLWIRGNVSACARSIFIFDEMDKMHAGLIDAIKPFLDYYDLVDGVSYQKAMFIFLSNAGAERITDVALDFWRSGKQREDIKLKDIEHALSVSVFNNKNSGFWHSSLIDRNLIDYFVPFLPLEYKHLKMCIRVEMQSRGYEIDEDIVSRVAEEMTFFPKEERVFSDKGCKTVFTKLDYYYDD
Assay [9] shares this target. Kind of assay: torsin A mutant lysate binding on microarrays – cell lysate, small-molecule microarray, COS7 lysate, 635/667 nm fluorescence, primary screen (AID 1150).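 Also: score pools 667 nm emission and signal to noise measuring lysate protein binding.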 The conditions noted are these: COS7 hTOR1A mutant lysate, 635 nm fluorescence, higher = more signal.
The subject of assay [10] is Sonic hedgehog protein (Shh). Kind of assay: Sonic hedgehog microarray binding compounds – biochemical, small-molecule microarray, 635/667 nm fluorescence, primary screen (AID 1151).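 Also: Shh protein binding to compounds spotted on small-molecule microarray slides; score combines spot fluorescence intensity with signal-to-noise across triplicate slides.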 The conditions noted are these: 635 nm fluorescence, higher = more signal.
Assay [11] in a line: optical density shifts of acrAB sulA E. coli – strain DRC41, OD650, 48 h, E. coli filamentation inducer project, primary screen (AID 1152).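 Also: E. coli MC1000 strain DRC41 lacking acrAB efflux pump and sulA.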 The settings on record: higher = more signal, called active from +8 up or from −8 down.
Assay [12] can be described thus: probe aLefty1 binding on compound microarray – biochemical, small-molecule microarray, 635/667 nm fluorescence, primary screen (AID 1153).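 Also: score merges spot fluorescence with signal-to-noise ratio from the scanned slide images.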 The settings on record: higher = more signal.
The nature of assay [13]: plasmodial surface anion channel blockers, osmotic lysis – cell-based, P. falciparum Indochina, OD700, 1 h, primary screen (AID 1154). The conditions noted are these: P. falciparum Indochina infected RBC osmotic lysis, higher = more signal, called active from +8 up or from −8 down.
Assay [14] is described as follows: plasmodial surface anion channel blockers, osmotic lysis – cell-based, P. falciparum Indochina, OD700, 2 h, primary screen (AID 1155).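 Also: lysis reports solute entry through the parasite surface anion channel PSAC.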 The settings on record: P. falciparum Indochina infected erythrocytes, higher = more signal, called active from +8 up or from −8 down.
A short description of assay [15]: changes in parasitized red cell lysis, either direction – P. falciparum Indochina, OD700, 3 h, PSAC antagonist project, primary screen (AID 1156). The settings on record: P. falciparum-infected erythrocytes, osmotic lysis, higher = more signal, called active from +8 up or from −8 down.
Assay [16] in a line: plasmodial surface anion channel blockers, osmotic lysis – cell-based, P. falciparum Indochina, OD700, 18 h, primary screen (AID 1157). The conditions noted are these: P. falciparum Indochina infected erythrocytes, osmotic lysis OD700, 18 h; higher = more signal, called active from +8 up or from −8 down.
Assay [17] in a line: S6 kinase pathway phospho-S6 level changes – cell-based, A549, cytoblot, luminescence, serum-stimulated, primary screen (AID 1158).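 Also: serum-stimulated A549 lung adenocarcinoma cells; signal is phosphorylated S6 detected by cytoblot immunostaining with HRP secondary.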 The conditions noted are these: 5 h, higher = more signal.
Assay [18] has as its target NADPH oxidase 2 (Homo sapiens) (UniProt P04839). Kind of assay: compounds shifting NOX2 Amplex Red fluorescence – cell-based, HEK293-NOX2, PMA-stimulated, NOX inhibitor project, primary screen (AID 1159). Also: test concentration not given here. The settings on record: 45 min, higher = more signal, called active from +8 up or from −8 down.
Assay [19] has as its target NADPH oxidase 4 (Homo sapiens) (UniProt Q9NPH5). Kind of assay: compounds shifting NOX4 Amplex Red fluorescence – cell-based, HEK293-NOX4, tetracycline-induced, NOX inhibitor project, primary screen (AID 1160). The conditions noted are these: HEK293-NOX4, Amplex Red H2O2 fluorescence, 45 min; higher = more signal, called active from +8 up or from −8 down.
For assay [20], the target named is NADPH oxidase 5 (Homo sapiens) (UniProt Q96PH1). Kind of assay: compounds shifting NOX5 Amplex Red fluorescence – cell-based, HEK293-NOX5, NOX inhibitor project, primary screen (AID 1161). The conditions noted are these: HEK293-NOX5, ionomycin, 45 min, higher = more signal.
Chain of NADPH oxidase 5 (Homo sapiens) (Q96PH1 whole entry, looked up): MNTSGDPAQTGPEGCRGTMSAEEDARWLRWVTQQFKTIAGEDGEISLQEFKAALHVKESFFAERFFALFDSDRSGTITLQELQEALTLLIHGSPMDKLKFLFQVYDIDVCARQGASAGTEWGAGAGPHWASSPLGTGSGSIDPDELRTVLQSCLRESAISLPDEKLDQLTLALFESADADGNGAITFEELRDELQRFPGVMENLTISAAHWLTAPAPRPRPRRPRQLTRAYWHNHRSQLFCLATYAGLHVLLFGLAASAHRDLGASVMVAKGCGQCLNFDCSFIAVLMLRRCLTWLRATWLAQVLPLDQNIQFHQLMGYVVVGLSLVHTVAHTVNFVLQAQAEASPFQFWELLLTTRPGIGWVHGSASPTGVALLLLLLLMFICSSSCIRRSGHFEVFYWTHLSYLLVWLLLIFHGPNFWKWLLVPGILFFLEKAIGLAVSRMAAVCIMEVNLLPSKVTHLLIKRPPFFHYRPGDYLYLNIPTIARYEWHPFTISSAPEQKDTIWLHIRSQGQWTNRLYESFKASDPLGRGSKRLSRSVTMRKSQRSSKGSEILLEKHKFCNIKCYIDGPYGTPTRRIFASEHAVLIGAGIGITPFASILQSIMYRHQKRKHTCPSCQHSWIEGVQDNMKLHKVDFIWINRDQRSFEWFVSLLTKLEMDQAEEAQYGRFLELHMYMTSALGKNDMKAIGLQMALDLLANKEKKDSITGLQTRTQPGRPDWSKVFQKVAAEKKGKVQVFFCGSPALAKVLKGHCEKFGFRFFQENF

Chain of NADPH oxidase 4 (Homo sapiens) (Q9NPH5 whole entry, looked up): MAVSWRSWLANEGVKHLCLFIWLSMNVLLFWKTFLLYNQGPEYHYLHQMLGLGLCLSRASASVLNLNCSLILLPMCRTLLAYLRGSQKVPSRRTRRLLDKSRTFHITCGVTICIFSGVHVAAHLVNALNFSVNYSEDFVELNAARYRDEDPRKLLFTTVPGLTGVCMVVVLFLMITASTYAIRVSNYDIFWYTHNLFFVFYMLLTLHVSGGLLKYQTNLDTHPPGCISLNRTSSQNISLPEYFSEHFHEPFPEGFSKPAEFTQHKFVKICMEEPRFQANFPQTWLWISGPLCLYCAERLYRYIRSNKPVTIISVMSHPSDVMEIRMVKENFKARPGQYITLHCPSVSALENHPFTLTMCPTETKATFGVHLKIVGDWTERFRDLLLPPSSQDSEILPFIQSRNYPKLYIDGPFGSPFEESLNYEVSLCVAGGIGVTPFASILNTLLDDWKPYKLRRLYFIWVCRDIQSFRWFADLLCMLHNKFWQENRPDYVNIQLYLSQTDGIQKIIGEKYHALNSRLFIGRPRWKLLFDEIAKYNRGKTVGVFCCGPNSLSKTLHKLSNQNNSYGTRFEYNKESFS
Chain of NADPH oxidase 2 (Homo sapiens) (P04839 whole entry, looked up): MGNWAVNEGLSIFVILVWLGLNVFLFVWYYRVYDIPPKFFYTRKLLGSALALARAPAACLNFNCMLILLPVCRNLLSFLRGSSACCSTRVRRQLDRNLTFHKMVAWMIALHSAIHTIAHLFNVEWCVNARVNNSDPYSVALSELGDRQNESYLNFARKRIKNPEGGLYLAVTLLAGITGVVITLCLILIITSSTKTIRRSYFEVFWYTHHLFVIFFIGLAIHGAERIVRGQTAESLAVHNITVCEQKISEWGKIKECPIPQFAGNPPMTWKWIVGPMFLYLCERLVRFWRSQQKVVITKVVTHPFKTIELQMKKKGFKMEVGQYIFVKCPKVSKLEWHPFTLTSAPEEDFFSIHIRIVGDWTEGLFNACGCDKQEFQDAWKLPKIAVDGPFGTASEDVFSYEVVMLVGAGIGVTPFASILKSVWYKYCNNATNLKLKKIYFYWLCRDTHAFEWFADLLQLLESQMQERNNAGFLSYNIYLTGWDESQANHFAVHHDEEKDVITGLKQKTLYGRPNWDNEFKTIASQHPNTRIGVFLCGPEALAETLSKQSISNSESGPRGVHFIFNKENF

For `C=CCOC(=O)[C@@H]1[C@H]2C(=O)O[C@H](c3ccccc3)[C@H](c3ccccc3)N2[C@H](c2ccc(OCCOC(=O)[C@H]3C[C@H]4C(=O)N[C@@H](CCCCNC(C)=O)C(=O)N4[C@H]3c3ccc(O)cc3)cc2)[C@@]12C(=O)Nc1ccc(I)cc12`, the composite z-score is 0.728 in [1]; 0.0984 in assay [6]; 0.0073 in [7]; 1.32 with Torsin-1A (Homo sapiens) [8]; 1.29 in the assay with Torsin-1A (Homo sapiens) [9]; 2.07 in assay [10]. The compound also displayed a composite z-score in assay [12] of 0.325. Moreover, the z-score is -0.317 (inactive) in [2]; 0.645 (inactive) in assay [3]; 0.549 (inactive) in [4]; 0.906 (inactive) in assay [5]; -0.725 (inactive) in assay [11]; 2.99 (inactive) in [13]. Further, the z-score in assay [14] is 1.92 (inactive); in [15] it was 0.855 (inactive); in [16], 1.23 (inactive); in assay [17] it was 1.3; in [18] it was 2.16 (inactive); in assay [19], 1.27 (inactive). The z-score in assay [20] was 1.64.

Turning to `O=C1O[C@H](c2ccccc2)[C@H](c2ccccc2)N2[C@H]1[C@@H](C(=O)Nc1nc3ccccc3s1)[C@]1(C(=O)Nc3ccc(C#CC4(O)CCCCCC4)cc31)[C@H]2c1ccc(O)cc1`, the composite z-score in assay [1] was determined as 0.328; in [6] it was 1.34; in assay [7], 0.293; in the assay with Torsin-1A (Homo sapiens) [8], 0.417; with Torsin-1A (Homo sapiens) [9], 0.164; in assay [10], 1.82. The composite z-score in assay [12] stood at 0.308. Further, the z-score in assay [2] was -0.859 (inactive); in assay [3] it was -0.781 (inactive); in [4] it was 0.802 (inactive); in [5] it was 0.3 (inactive); in [11], -1.07 (inactive); in assay [13], 0.797 (inactive). The z-score is 1.57 (inactive) in assay [14]; 0.315 (inactive) in assay [15]; 1.38 (inactive) in assay [16]; -0.0907 in assay [17]; 1.03 (inactive) in [18]; -0.14 (inactive) in assay [19]. Also, the z-score in assay [20] was 0.842.

Turning to `O=C1C2C=CC(C(O)c3ccccc3)N(n3cnnc3)C2C(=O)N1Cc1ccccc1` (stereo not given), the composite z-score in assay [1] is 0.068; in assay [6], 0.266; in [7] it was 0.241; with Torsin-1A (Homo sapiens) [8], 0.148; with Torsin-1A (Homo sapiens) [9], -0.457; in assay [10], -0.189. In addition, in assay [12], the composite z-score stood at 0.3. The z-score was 0.455 (inactive) in assay [2]; -1.43 (inactive) in assay [3]; 0.822 (inactive) in [4]; -0.5 (inactive) in assay [5]; -0.678 (inactive) in assay [11]; 1.23 (inactive) in [13]. Besides, the z-score in assay [14] was -0.137 (inactive); in [15], -0.138 (inactive); in [16], -1.55 (inactive); in [17], 0.591; in [18], 0.569 (inactive); in assay [19] it was -0.323 (inactive). Also, the z-score in assay [20] is -0.324.

As to `[N-]=[N+]=NCc1ccccc1[C@H]1OC(c2ccc(OCCCO)cc2)=N[C@@]1(Cc1ccccc1N=[N+]=[N-])C(=O)NCc1ccccc1`, the composite z-score in assay [1] was determined as 0.928; in assay [6], 0.303; in assay [7], 0.671; in the assay with Torsin-1A (Homo sapiens) [8], 0.22; in the assay with Torsin-1A (Homo sapiens) [9], 0.681; in assay [10], 0.033. This compound returned a composite z-score in [12] of 0.195. In addition, the z-score is -3.99 (inactive) in assay [2]; -0.358 (inactive) in assay [3]; 1.74 (inactive) in [4]; -0.676 (inactive) in [5]; -0.258 (inactive) in assay [11]; 28.3 (active) in assay [13]. Besides, the z-score is 20.5 (active) in assay [14]; 1.96 (inactive) in assay [15]; 1.99 (inactive) in assay [16]; -0.0679 in assay [17]; -0.627 (inactive) in assay [18]; 0.522 (inactive) in assay [19]. Besides, in assay [20], the z-score was -0.56.
